According to PubChem BioAssay (NCATS):
Calls of active or inactive are those of the source. No rule for the calls is given here.

Tested on: HIV-1 nucleocapsid protein NCp7 (binding to TG oligonucleotide)
Assay: HIV Nucleocapsid (AID 346);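 also: potency is for inhibitors that block NC binding and lower polarization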
Settings: HIV-1 NC / fluorescein-TGTGTGTG probe, fluorescence polarization
Summary of the method: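 Inhibition of nucleocapsid binding to single-stranded 5'-TGTGTGTG probe (10 nM) was measured by fluorescence polarization after 1 hr at room temperature with 100 nM protein under high-salt, zinc-containing, reducing conditions.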
Potency is read from the fitted curve at half-maximal effect.

| SMILES | Potency |
| --- | --- |
| c1csc(CNc2ncnc3ccc(-c4ccc5c(c4)OCO5)cc23)c1 | > 20 µM (inactive) |
| CNc1ccnc(-c2ccccc2OC)n1 | > 20 µM (inactive) |
| O=C(c1cccc(F)c1)N1CCC2(CCN(Cc3ccncc3)CC2)CC1 | > 20 µM (inactive) |
| COc1ccccc1-c1nccc(N2CCN(C)CC2)n1 | > 20 µM (inactive) |
| O=C(c1cccc(F)c1)N1CCC2(CC1)CCN(C(c1ccccc1)c1ccccc1)CC2 | > 20 µM (inactive) |
| COc1ccc(CNc2ncncc2-c2cccnc2)c(OC)c1 | > 20 µM (inactive) |
| O=C(c1csnn1)N1CCC[C@@]2(CCN(Cc3cc(C(F)(F)F)cc(C(F)(F)F)c3)C2)C1 | > 20 µM (inactive) |
| O=c1c(-c2ccccc2)nc2cnc(N3CCOCC3)nc2n1-c1ccccc1 | > 20 µM (inactive) |
| CS(=O)(=O)Nc1cccc(-c2nc(NC3CC3)c3ccccc3n2)c1 | > 20 µM (inactive) |
| O=C(c1csnn1)N1CCC2(CC1)CN(c1cccc(-c3ccccc3)c1)C2 | > 20 µM (inactive) |
| Cc1cccc(CNc2cc(-c3c(C)noc3C)ncn2)c1 | > 20 µM (inactive) |
| COc1cccc(-c2cncnc2NCc2cccc(C)c2)c1 | > 20 µM (inactive) |
| O=C(c1cnccn1)N1CCC2(CCCN(c3ccncc3)C2)CC1 | > 20 µM (inactive) |
| COCC(=O)N1CCC2(CC1)CN(Cc1ccc(C#N)cc1)C2 | > 20 µM (inactive) |
| CCNc1ncc2nc(-c3ccccc3)c(=O)n(CCOC)c2n1 | > 20 µM (inactive) |
| Clc1ccccc1-c1nccc(NCCN2CCOCC2)n1 | > 20 µM (inactive) |
| COc1ccc(NC(=O)N2CCCC3(CCN(C(=O)c4ccc(OC)cc4)CC3)C2)cc1 | > 20 µM (inactive) |
| COc1ccccc1CCn1c(=O)cnc2cncnc21 | > 20 µM (inactive) |
| COc1ncc2nc(-c3ccccc3)c(=O)n(CCC#N)c2n1 | > 20 µM (inactive) |
| COc1ccc(NC(=O)N2CCCC3(CCN(S(C)(=O)=O)CC3)C2)cc1 | > 20 µM (inactive) |

| SMILES | Potency |
| --- | --- |
| COC(=O)N1CCC2(CCCN(Cc3cc(C(F)(F)F)cc(C(F)(F)F)c3)C2)CC1 | > 20 µM (inactive) |
| N#CCCn1c(=O)c(-c2cc(F)cc(F)c2)nc2cnc(OCc3ccccc3)nc21 | > 20 µM (inactive) |
| O=C(Nc1cccc(F)c1)N1CCC2(CC1)CCN(C(=O)c1csnn1)CC2 | > 20 µM (inactive) |
| COc1ccc(CNc2ncnc3ccc(-c4ccccc4C#N)cc23)c(OC)c1 | > 20 µM (inactive) |
| O=c1cnc2cnc(Oc3ccccc3)nc2n1CCc1ccccc1 | > 20 µM (inactive) |
| COc1ccc(-c2nc3cnc(N(C)C)nc3n(-c3ccccc3)c2=O)cc1 | > 20 µM (inactive) |
| COc1ncc2nc(CCc3ccccc3)c(=O)n(Cc3ccc(F)cc3)c2n1 | > 20 µM (inactive) |
| CN(C)Cc1ccccc1-c1cncnc1Nc1ccc(F)cc1 | > 20 µM (inactive) |
| CN(C)c1ccc(-c2nc(NCc3cccnc3)c3ccccc3n2)cc1 | > 20 µM (inactive) |
| CN1CCN(c2ccnc(-c3cccc(NS(C)(=O)=O)c3)n2)CC1 | > 20 µM (inactive) |
| COc1ccccc1CNc1ncncc1-c1ccccc1CN(C)C | > 20 µM (inactive) |
| COc1cccc(Cn2c(=O)c(-c3cn(C)c4ccccc34)nc3cnc(OC)nc32)c1 | > 20 µM (inactive) |
| O=C(c1cnccn1)N1CCC[C@@]2(CCN(Cc3ccccc3)C2)C1 | > 20 µM (inactive) |
| O=c1c(-c2ccccc2)nc2cnc(Oc3cccc(Cl)c3)nc2n1C[C@H]1CCCO1 | > 20 µM (inactive) |
| COc1ccc(-n2c(=O)c(-c3cn(C)c4ccccc34)nc3cnc(N4CCNCC4)nc32)cc1 | > 4 µM (inactive) |
| Cn1c(=O)c(CCc2ccccc2)nc2cnc(N3CCNCC3)nc21 | > 20 µM (inactive) |
| COc1ccc(C(=O)N2CCC3(CC2)CN(C(=O)Nc2ccccc2)C3)cc1 | > 20 µM (inactive) |
| COc1cccc(-c2ccc3ncnc(NC4CC4)c3c2)c1 | > 20 µM (inactive) |
| COCC(=O)N1CCC2(CCN(Cc3ccccc3)CC2)CC1 | > 20 µM (inactive) |
| O=c1c(-c2ccc(F)cc2)nc2cnc(Oc3ccccc3)nc2n1C1CC1 | > 20 µM (inactive) |
